The text below walks through data of PubChem BioAssay AID430 (Sanford-Burnham Center for Chemical Genomics, 2006).

Out of some 63,000 compounds screened, about 1,100 (1.7%) were called active. What follows is part of a selection rich in actives, with near analogues and random picks from the rest. Entries with a potency or affinity are not part of this list. Unmarked numbers belong to inactive results. No stated cut-off is given here; in the data, active means cytotoxicity above about 50%; inactive means the rest.

The assay can be described thus: HPDE-C7 pancreatic duct cell viability loss – fluorescence, HTS (AID 430).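 Further: cells exposed to compound for 48 hours before viability readout; 0% = vehicle and 100% = reference cytotoxic drug.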 The settings on record: HPDE-C7 pancreatic duct cells viability, at 10 µM, stronger effect = higher value.
Turning to `Cc1occc1C(=O)Nc1cccnc1`, the cytotoxicity was -15.1%.

Consider `Cc1ccc(NC(=O)CN2C(=O)NC(Cc3ccccc3)C2=O)cc1` (stereo not drawn), for which the cytotoxicity is -48.1%.

In the case of `CCn1c(SCc2nc3ccccc3[nH]2)nnc1-c1ccccc1OC`, the cytotoxicity was -14.9%.

With `COc1cc2nc(SCC(=O)NCCc3ccccc3)n(Cc3ccco3)c(=O)c2cc1OC`, the cytotoxicity was -3.3%.

Turning to `CCCCOc1ccc(OCCCC)c2c1NC1(N2)C(=O)N(C(C)=O)c2ccccc21`, the cytotoxicity was 69.8% (active).

On to `CCN(CC)S(=O)(=O)c1ccc(-c2nnc(SCC(=O)Nc3ccc4c(c3)OCO4)o2)cc1`, for which the cytotoxicity was 3.5%.

As for `Oc1ccccc1-c1nc(NCC2CCCO2)c2ccccc2n1` (stereo not drawn), the cytotoxicity is 46.8%.

Take `C=CCN(CC=C)S(=O)(=O)c1ccc2nc(NC(=O)C(C)C)sc2c1`: the cytotoxicity was 76.7% (active).

As for `COc1cccc(-c2nnc(NC(=O)c3ccc(S(=O)(=O)N4CCOCC4)cc3)o2)c1`, the cytotoxicity was 13.7%.

Consider `CC(=O)Nc1cc(C(=O)N2CCOCC2)ccc1S(=O)(=O)c1ccc(C)cc1`, for which the cytotoxicity was -15.2%.

As to `CCOc1cc(C2C(C#N)=C(N)Oc3n[nH]c(CC)c32)ccc1OCCN1CCOCC1` (stereo not drawn), the cytotoxicity was -1.8%.

Consider `CCNC(=O)C1CC(=O)N(c2ccc(Br)cc2)C1` (stereo not drawn), for which the cytotoxicity is -12.4%.

On to `CC1(C)Cc2c(C#N)c(SCc3ccccc3)nc(N3CCOCC3)c2CO1`, for which the cytotoxicity was 18.9%.

As for `CCOC(=O)COc1ccc(S(=O)(=O)NCCC2=CCCCC2)cc1`, the cytotoxicity was 50.3% (active).

In the case of `CCOC(=O)c1cn2c3c(c(F)c(F)c(F)c3c1=O)SC(N1CCCC1)=N2`, the cytotoxicity is 62.5% (active).

`Cc1ccc(Cl)c(Nc2ccccc2C(=O)O)c1Cl`: the cytotoxicity was 66.2% (active).

Regarding `CC1Cc2nc(SCC(=O)N3CCc4ccccc43)n(C)c(=O)c2S1` (stereo not drawn), the cytotoxicity was -19.6%.

Consider `CC(=O)N(CC(=O)Nc1nn(-c2ccccc2)nc1C(N)=O)Cc1ccccc1`, for which the cytotoxicity is -8.2%.

In the case of `O=C(Nc1nnc(-c2ccccc2Cl)o1)c1ccco1`, the cytotoxicity is 6.6%.

Regarding `Cc1ccc(NC(=O)Nc2ccc3c(c2)N(C)C(=O)CS3)nc1`, the cytotoxicity is -4.8%.

In the case of `CC(C)(C)c1ccccc1OCCCCCNCCO`, the cytotoxicity is 9.8%.

Take `Cc1cc(N2C(=O)C(=O)/C(=C(/O)c3ccc(F)cc3)C2c2cccc(Br)c2)no1` (stereo not drawn): the cytotoxicity is 71.5% (active).

In the case of `CCc1nc2ccccc2c(NC(=O)CN2CCC(C)CC2)c1C`, the cytotoxicity was 8.8%.

On to `CC(=O)C1=C(O)C(=O)N(Cc2ccco2)C1c1ccc(F)cc1` (stereo not drawn), for which the cytotoxicity was -1.4%.

Regarding `c1cncc(-c2nnc(SCc3nc4ccccc4[nH]3)o2)c1`, the cytotoxicity was -14.6%.

As for `CCCn1c(NCc2ccco2)nc2ccccc21`, the cytotoxicity is 2%.

For the compound `CC(C)(C)OC(=O)N[C@@H](Cc1ccccc1)c1nnc(S(=O)(=O)Cc2cccc(F)c2)o1`, the cytotoxicity is -10.9%.

With `CCn1cc(C(=O)N2CCCC2)c(=O)c2cc(S(=O)(=O)N3CCOCC3)ccc21`, the cytotoxicity was -4.3%.

Consider `Cc1ccc(-n2ncc3c(NCc4ccco4)ncnc32)c(C)c1`, for which the cytotoxicity is -6.7%.

Regarding `CCOC(=O)C1=C(C)OC(N)=C(C#N)C1c1ccc(OC)c(C)c1OC` (stereo not drawn), the cytotoxicity was -1.3%.

Take `CCCCOC(=O)c1ccc(NC(=O)c2ccoc2C)cc1`: the cytotoxicity is 3.4%.

In the case of `C/C=C/COC(=O)c1[nH]c2c(c1C)C(=O)CC(c1ccco1)C2` (stereo not drawn), the cytotoxicity is 63.7% (active).

Take `Cc1nc(NC(=O)c2ccccc2)sc1-c1csc(NCc2ccco2)n1`: the cytotoxicity was 63.4% (active).

Turning to `CCCc1n[nH]c2c1C(=O)CC(C)(C)C2`, the cytotoxicity is 1.7%.

Consider `CC(=O)C1=C(O)C(=O)N(Cc2ccco2)C1c1ccccc1` (stereo not drawn), for which the cytotoxicity was -10.9%.

As for `O=c1[nH]nc(Sc2ncnc3sccc23)n1CCc1ccccc1`, the cytotoxicity was 51.5% (active).

Turning to `CCOC(=O)CNC(=O)CSc1nc2cccnc2n1C`, the cytotoxicity is -7.9%.

With `Cc1c(Br)c(C(F)(F)F)nn1CC(=O)NCC1CCCO1` (stereo not drawn), the cytotoxicity was -17.2%.

Regarding `CCOC(=O)CSc1nc(C)cc(=O)[nH]1`, the cytotoxicity was 1.4%.

Take `Cc1cccc(Nc2ccccc2)c1`: the cytotoxicity is -12.8%.

With `COc1cccc(C2/C(=C(\O)c3ccc(OC)c(OC)c3)C(=O)C(=O)N2c2cc(C)on2)c1` (stereo not drawn), the cytotoxicity is 20.9%.

As to `CCc1nnc(NC(=O)C2CCN(c3nccc(C)n3)CC2)s1`, the cytotoxicity was -2.7%.

Consider `Cn1c(Cn2c(=O)sc3ccccc32)nnc1SCC(=O)Nc1ccc(F)cc1`, for which the cytotoxicity is -7.1%.

For the compound `COc1ccc(NC(=O)CSC2=C(C#N)C(c3ccco3)C3=C(CCCC3=O)N2)c(OC)c1` (stereo not drawn), the cytotoxicity is -2.1%.

As to `CC(C)Cn1c(CN2CCN(c3ccccc3F)CC2)nc2c1c(=O)[nH]c(=O)n2C`, the cytotoxicity was -0.6%.

In the case of `Fc1ccc2[nH]c3c(N4CCN(C5CCCCC5)CC4)ncnc3c2c1`, the cytotoxicity is 10.6%.

Take `O=C(NC1CCCCC1)NC1(C(=O)NCCCN2CCOCC2)CCCCC1`: the cytotoxicity is -1.8%.

For the compound `COc1ccc(C2C3=C(CC(c4ccco4)CC3=O)Nc3ccccc3N2C(C)=O)cc1` (stereo not drawn), the cytotoxicity was -12.7%.

As for `O=C(NCC1CCCO1)C1CCCN(S(=O)(=O)c2cccc3nsnc23)C1` (stereo not drawn), the cytotoxicity was -15%.

Consider `CC1CCCCC1NC(=O)CSc1nnc(COc2ccccc2Cl)o1` (stereo not drawn), for which the cytotoxicity was -6.2%.

As to `O=C(CCCn1c(=S)[nH]c2ccccc2c1=O)N1CCOCC1`, the cytotoxicity is -24.3%.

With `O=C(Nc1ccc2nc(-c3ccco3)[nH]c2c1)c1cccs1`, the cytotoxicity is 8%.

As for `COc1cccc(C2=NOC(C(=O)NCc3ccccc3)C2)c1` (stereo not drawn), the cytotoxicity was 61.7% (active).

With `O=C(CN(C1CCCCC1)S(=O)(=O)c1ccc(Cl)cc1)NCc1ccncc1`, the cytotoxicity was -8.9%.

Take `S=C1SCN(CCN2CCOCC2)CN1Cc1ccccc1`: the cytotoxicity is 60.6% (active).

For the compound `CCOC(=O)c1ccc(NC(=O)CCc2nc(-c3ccccc3)no2)cc1`, the cytotoxicity was -1.1%.

On to `O=C(CSc1ncn(-c2ccccc2)n1)Nc1nc2ccccc2s1`, for which the cytotoxicity was 9.1%.

On to `CCOc1cccc(C(=O)Nc2cc(-c3nn4c(C)nnc4s3)ccc2C)c1`, for which the cytotoxicity was -4.1%.

On to `Clc1ccccc1-c1nnc2sc(-c3ccncc3)nn12`, for which the cytotoxicity was -13.4%.

`COc1ccc(NC2c3ccccc3C(=O)N2Cc2ccco2)cc1OC` (stereo not drawn): the cytotoxicity was 17.8%.

For `CCOC(=O)c1sc(NC(=O)c2ccco2)nc1-c1ccccc1`, the cytotoxicity was -8.2%.

With `Cc1ccc(-c2noc(-c3cccs3)n2)cc1`, the cytotoxicity is 0.6%.

Consider `CCOC(=O)N1CCN(C(=O)c2ccc3c(=O)n(Cc4ccc(OC)cc4)c(=S)[nH]c3c2)CC1`, for which the cytotoxicity was -14.8%.
